In ChEMBL document CHEMBL1961873, “Compounds: GSK PKIS; Assays: Nanosyn kinase panel” (2012):
Values joined by “and” are separate entries in the source; they are usually repeats but may differ in a detail not shown here. Identical values can stand only once.

What was measured:
[1] = target: Serine/threonine-protein kinase MRCK alpha (Homo sapiens) (UniProt Q5VT25); details: at 0.1 µM
[2] = target: Serine/threonine-protein kinase MRCK alpha (Homo sapiens) (UniProt Q5VT25); details: at 1 µM
[3] = target: Serine/threonine-protein kinase MRCK beta (Homo sapiens) (UniProt Q9Y5S2); details: at 0.1 µM
[4] = target: Serine/threonine-protein kinase MRCK beta (Homo sapiens) (UniProt Q9Y5S2); details: at 1 µM
[5] = target: Ribosomal protein S6 kinase alpha-5 (Homo sapiens) (UniProt O75582); details: at 0.1 µM
[6] = target: Ribosomal protein S6 kinase alpha-5 (Homo sapiens) (UniProt O75582); details: at 1 µM
[7] = target: Ribosomal protein S6 kinase alpha-4 (Homo sapiens) (UniProt O75676); details: at 0.1 µM
[8] = target: Ribosomal protein S6 kinase alpha-4 (Homo sapiens) (UniProt O75676); details: at 1 µM
[9] = target: Ribosomal protein S6 kinase beta-1 (Homo sapiens) (UniProt P23443); details: at 0.1 µM
[10] = target: Ribosomal protein S6 kinase beta-1 (Homo sapiens) (UniProt P23443); details: at 1 µM
[11] = target: T1, 3-phosphoinositide-dependent protein kinase 1 (Homo sapiens) (UniProt O15530); details: at 0.1 µM;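 note: values are mean inhibition of PDK1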
T1 sequence (whole entry): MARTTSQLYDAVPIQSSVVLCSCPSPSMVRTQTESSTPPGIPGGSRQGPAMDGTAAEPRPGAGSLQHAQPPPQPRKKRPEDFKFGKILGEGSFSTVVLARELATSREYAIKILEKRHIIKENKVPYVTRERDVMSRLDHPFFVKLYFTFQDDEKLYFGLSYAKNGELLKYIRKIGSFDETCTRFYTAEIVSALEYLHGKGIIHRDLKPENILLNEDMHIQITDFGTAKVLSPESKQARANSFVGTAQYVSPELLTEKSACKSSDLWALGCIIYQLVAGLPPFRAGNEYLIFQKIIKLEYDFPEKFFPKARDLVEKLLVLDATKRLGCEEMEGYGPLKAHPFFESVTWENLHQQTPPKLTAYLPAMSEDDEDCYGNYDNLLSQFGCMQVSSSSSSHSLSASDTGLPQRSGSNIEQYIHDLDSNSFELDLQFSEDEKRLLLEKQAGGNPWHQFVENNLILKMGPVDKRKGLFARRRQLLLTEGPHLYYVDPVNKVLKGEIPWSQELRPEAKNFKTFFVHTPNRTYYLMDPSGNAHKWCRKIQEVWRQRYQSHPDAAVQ

[12] = target: cAMP-dependent protein kinase catalytic subunit alpha (Homo sapiens) (UniProt P17612); details: at 0.1 µM
[13] = target: cAMP-dependent protein kinase catalytic subunit alpha (Homo sapiens) (UniProt P17612); details: at 1 µM
[14] = target: Protein kinase C alpha type (Homo sapiens) (UniProt P17252); details: at 0.1 µM
[15] = target: Protein kinase C alpha type (Homo sapiens) (UniProt P17252); details: at 1 µM
[16] = target: Protein kinase C beta type (Homo sapiens) (UniProt P05771); details: at 0.1 µM
[17] = target: Protein kinase C beta type (Homo sapiens) (UniProt P05771); details: at 1 µM
[18] = target: Protein kinase C eta type (Homo sapiens) (UniProt P24723); details: at 0.1 µM
[19] = target: Protein kinase C eta type (Homo sapiens) (UniProt P24723); details: at 1 µM
[20] = target: Protein kinase C gamma type (Homo sapiens) (UniProt P05129); details: at 0.1 µM;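 note: values are mean percent inhibition of PKC gamma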

Chain of Serine/threonine-protein kinase MRCK beta (Homo sapiens) (Q9Y5S2 whole entry): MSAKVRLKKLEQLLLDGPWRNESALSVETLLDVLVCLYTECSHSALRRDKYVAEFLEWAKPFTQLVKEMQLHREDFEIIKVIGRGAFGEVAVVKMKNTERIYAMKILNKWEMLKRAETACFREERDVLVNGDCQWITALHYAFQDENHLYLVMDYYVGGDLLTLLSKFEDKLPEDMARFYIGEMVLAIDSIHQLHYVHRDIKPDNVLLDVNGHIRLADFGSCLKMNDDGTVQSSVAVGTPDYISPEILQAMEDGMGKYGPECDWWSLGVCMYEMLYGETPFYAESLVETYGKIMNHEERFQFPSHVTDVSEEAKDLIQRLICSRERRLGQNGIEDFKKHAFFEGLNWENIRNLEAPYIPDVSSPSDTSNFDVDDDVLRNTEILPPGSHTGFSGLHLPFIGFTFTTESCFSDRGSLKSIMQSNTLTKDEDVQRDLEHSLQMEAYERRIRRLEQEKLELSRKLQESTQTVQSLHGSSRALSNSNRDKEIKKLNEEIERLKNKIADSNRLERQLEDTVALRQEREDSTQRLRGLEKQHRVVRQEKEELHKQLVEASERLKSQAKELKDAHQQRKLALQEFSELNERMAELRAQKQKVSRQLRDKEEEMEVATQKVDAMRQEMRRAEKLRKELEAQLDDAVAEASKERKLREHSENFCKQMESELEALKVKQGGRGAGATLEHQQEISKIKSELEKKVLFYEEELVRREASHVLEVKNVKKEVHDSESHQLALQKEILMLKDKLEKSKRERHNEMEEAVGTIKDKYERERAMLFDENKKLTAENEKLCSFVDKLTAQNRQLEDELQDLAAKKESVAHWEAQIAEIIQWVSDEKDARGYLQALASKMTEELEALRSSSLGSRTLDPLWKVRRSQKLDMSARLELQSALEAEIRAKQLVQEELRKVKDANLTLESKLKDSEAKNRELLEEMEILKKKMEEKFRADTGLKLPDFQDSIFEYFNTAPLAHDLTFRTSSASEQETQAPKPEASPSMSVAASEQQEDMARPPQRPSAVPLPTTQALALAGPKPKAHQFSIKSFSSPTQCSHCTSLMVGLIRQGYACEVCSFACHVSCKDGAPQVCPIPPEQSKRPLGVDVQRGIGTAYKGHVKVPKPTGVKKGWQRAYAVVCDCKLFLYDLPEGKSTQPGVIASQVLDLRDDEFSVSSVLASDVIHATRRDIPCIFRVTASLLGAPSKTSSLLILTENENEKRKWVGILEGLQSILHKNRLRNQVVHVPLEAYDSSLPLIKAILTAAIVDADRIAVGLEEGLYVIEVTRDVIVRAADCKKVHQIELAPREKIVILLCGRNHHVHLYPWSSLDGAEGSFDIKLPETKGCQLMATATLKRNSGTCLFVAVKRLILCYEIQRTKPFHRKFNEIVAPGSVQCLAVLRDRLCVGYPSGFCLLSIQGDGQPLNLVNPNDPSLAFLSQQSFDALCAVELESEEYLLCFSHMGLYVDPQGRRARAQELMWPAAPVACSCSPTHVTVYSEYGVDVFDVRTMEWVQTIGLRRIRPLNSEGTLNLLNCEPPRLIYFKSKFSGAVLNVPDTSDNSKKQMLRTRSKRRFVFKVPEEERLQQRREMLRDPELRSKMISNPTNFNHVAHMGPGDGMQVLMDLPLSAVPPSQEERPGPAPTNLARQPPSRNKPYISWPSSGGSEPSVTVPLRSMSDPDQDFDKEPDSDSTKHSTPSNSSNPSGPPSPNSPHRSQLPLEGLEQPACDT
Chain of Ribosomal protein S6 kinase beta-1 (Homo sapiens) (P23443 whole entry, looked up): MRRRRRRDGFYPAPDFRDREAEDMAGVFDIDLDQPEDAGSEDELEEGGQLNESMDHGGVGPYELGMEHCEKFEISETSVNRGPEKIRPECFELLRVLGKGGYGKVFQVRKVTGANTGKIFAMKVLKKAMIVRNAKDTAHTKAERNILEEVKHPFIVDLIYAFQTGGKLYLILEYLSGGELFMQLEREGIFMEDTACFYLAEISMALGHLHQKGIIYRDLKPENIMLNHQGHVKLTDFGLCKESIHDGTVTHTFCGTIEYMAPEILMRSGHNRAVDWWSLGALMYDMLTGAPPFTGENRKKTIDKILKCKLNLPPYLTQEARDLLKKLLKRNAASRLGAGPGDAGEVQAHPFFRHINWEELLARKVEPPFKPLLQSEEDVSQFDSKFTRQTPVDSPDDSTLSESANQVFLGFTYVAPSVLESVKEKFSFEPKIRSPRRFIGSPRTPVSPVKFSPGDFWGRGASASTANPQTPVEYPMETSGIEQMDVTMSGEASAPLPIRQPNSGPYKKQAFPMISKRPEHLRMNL
Chain of Ribosomal protein S6 kinase alpha-4 (Homo sapiens) (O75676 whole entry, looked up): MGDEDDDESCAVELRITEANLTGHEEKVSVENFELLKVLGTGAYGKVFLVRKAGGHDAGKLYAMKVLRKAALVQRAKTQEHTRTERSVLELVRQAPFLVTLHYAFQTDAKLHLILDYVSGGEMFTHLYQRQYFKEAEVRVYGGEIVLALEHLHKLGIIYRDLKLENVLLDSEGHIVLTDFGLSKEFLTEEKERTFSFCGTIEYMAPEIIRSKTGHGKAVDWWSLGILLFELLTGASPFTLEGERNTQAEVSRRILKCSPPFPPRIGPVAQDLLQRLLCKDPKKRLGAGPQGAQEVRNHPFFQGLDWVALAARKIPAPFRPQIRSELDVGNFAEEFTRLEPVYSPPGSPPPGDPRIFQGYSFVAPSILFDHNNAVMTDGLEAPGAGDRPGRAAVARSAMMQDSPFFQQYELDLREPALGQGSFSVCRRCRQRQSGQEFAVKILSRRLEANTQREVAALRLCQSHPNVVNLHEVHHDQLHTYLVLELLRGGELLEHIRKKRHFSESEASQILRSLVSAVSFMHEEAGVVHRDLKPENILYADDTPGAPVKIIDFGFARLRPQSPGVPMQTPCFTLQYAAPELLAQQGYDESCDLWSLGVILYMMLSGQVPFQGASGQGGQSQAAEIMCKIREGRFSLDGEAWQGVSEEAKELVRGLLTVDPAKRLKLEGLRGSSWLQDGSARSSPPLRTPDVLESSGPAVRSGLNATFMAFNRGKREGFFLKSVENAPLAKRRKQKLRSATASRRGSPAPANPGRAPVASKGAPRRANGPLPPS
Chain of Ribosomal protein S6 kinase alpha-5 (Homo sapiens) (O75582 whole entry, looked up): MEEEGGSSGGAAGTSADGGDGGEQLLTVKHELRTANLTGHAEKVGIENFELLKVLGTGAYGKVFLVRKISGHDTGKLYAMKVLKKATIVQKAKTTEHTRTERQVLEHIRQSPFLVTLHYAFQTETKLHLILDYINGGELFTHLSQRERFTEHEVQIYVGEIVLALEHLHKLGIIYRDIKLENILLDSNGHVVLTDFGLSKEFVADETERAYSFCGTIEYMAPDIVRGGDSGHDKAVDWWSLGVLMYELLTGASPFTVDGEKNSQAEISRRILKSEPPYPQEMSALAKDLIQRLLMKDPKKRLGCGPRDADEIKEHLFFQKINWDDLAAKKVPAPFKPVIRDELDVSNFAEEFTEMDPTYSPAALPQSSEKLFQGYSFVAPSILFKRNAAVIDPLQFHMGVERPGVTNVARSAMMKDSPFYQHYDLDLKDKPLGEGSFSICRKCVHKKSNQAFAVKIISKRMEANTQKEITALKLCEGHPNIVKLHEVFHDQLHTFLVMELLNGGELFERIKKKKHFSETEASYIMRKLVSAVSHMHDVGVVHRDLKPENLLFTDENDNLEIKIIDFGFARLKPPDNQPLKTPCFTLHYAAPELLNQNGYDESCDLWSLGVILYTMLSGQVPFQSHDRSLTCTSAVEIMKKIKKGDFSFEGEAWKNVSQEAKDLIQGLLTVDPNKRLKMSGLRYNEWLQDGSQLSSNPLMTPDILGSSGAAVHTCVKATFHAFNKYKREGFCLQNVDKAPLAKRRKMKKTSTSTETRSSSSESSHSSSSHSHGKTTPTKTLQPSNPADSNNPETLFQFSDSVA

| Structure (SMILES) | inhibition [1] | inhibition [2] | inhibition [3] | inhibition [4] | inhibition [5] | inhibition [6] | inhibition [7] | inhibition [8] | inhibition [9] | inhibition [10] | inhibition [11] | inhibition [12] | inhibition [13] | inhibition [14] | inhibition [15] | inhibition [16] | inhibition [17] | inhibition [18] | inhibition [19] | inhibition [20] |
| --- | --- | --- | --- | --- | --- | --- | --- | --- | --- | --- | --- | --- | --- | --- | --- | --- | --- | --- | --- | --- |
| CS(=O)(=O)CCNCc1ccoc1-c1ccc2ncnc(Nc3ccc(OCc4ccccc4)cc3)c2c1 | -1.71% | -3.38% | -0.65% | -2.47% | -0.3% | -2.16% | 0.88% | -1.22% | -1.12% | -1.32% | 1.23% | 1.55% | 1.02% | -0.16% | 0.23% | -0.13% | -4.5% | 1.81% | -0.91% | 0.57% |
| Fc1cccc(COc2ccc(Nc3ncncc3C#Cc3ccccc3)cc2Cl)c1 | -0.09% | 2.32% | -0.25% | 0.29% | 3.88% | 4.33% | 2.46% | 4.37% | 1.71% | 2.17% | 3.09% | 2.03% | 2.57% | 1.03% | 1.01% | 1.01% | 4.8% | 0.23% | 4.62% | 3.66% |
| CNC(=O)c1cncc(/C=C/c2ccccc2C)c1 | -0.01% | 2.94% | -0.34% | 0.83% | 3.42% | 6.01% | 2.58% | 4.27% | -0.48% | 1.97% | 2.42% | 4.12% | 3.53% | 0.63% | 1.68% | 1.31% | 5.47% | 4.83% | 5.78% | -2.58% |
| O=C(O[C@H]1CN[C@H](C#Cc2cc3ncnc(Nc4ccc(OCc5cccc(F)c5)c(Cl)c4)c3s2)C1)N1CCOCC1 | -0.44% | 0.92% | 0.34% | 0.26% | -0.86% | 0.41% | 2.64% | 4.39% | 1.72% | 2.85% | 0.08% | 2.39% | 3.33% | 0.97% | -4.52% | 1.43% | 2.48% | 2.88% | 5.07% | 4.27% |
| NC(=O)c1ccc2c(-c3ccnc(NCCCO)n3)c(-c3ccc(F)cc3)nn2c1 | 0.04% | 2.55% | 0.29% | 2.28% | 11.4% | 8.01% | 1.44% | 2.05% | 1.72% | 1.46% | 2.05% | 2.22% | 2.01% | 1.39% | 11% | 2.42% | 17.5% | 2.29% | 4.92% | 3.3% |
| NS(=O)(=O)c1ccc(N/N=C2\C(=O)Nc3cccc(CCc4ccncc4)c32)cc1 | -0.78% | -0.69% | 0.54% | 0.31% | -0.75% | -0.48% | 0.37% | 2.61% | 0.08% | -0.48% | 6.76% | 1.41% | 1.07% | 0.11% | 0.43% | -0.59% | -0.96% | -1.41% | 1.16% | -0.97% |
| Cc1cc(O)cc(C)c1/C=C/c1cncc(C(N)=O)c1 | 0.25% | 0.43% | 1.39% | 1.02% | 1.68% | 2.9% | 1.67% | 2.18% | 1.07% | 0.31% | 1.65% | 1.78% | 2.91% | 1.24% | 1.91% | -0.18% | -2.09% | 1.74% | -2.58% | 3.81% |
| CS(=O)(=O)Nc1ccc(-c2ccc3c(NC(=O)C4CC4)n[nH]c3c2)cc1 | -0.45% | -1.86% | -0.12% | 1.45% | 3.35% | 5.67% | -1% | 3.37% | 2.17% | 2.83% | 2.46% | 1.42% | 1.85% | 1.17% | 1.78% | -0.7% | 0.21% | 4.05% | 1.11% | 2.49% |
| COC(=O)Nc1nc2cc(Oc3ccc(NC(=O)Nc4ccccc4)cc3)ccc2[nH]1 | 1.11% | 3.26% | -0.1% | 0.05% | 2.4% | 2.36% | 2.62% | 3.88% | 2.09% | 3.12% | 1.31% | 2.49% | 2.15% | -0.02% | 0.51% | 1.53% | 2.12% | 2.8% | 6.1% | 0.41% |
| O=C(Nc1n[nH]c2nnc(-c3cccnc3)cc12)C1CC1 | 2.61% | -0.69% | 0.62% | 0.7% | -1.47% | -0.64% | -0.31% | 0.76% | -0.26% | 0.25% | -0.25% | -0.44% | 0.38% | -0.19% | 2.33% | -0.7% | 0.6% | -1.43% | 2.91% | -0.5% |
| COc1cc2c(cc1Nc1nc(Nc3cccc(F)c3C(N)=O)c3cc[nH]c3n1)N(C(=O)CN1CCN(C(C)C)CC1)CC2 | 6.36% | 5.12% | 0.17% | 2.33% | 1.4% | 3.93% | 1.44% | 3.9% | 2.23% | 2.83% | -0.05% | 3.63% | 2.83% | 3.39% | 1.01% | 0.6% | 3.47% | 0.59% | 1.37% | 1.36% |
| Nc1nonc1-c1nc2cnccc2n1C1CC1 | 4.84% and 5.86% | 35.7% and 40% | 7.62% and 9.27% | 41% and 42.7% | 75.6% and 71.7% | 82.3% and 76.5% | 44.6% and 48.9% | 75.1% and 74.5% | 66.6% and 68.6% | 89.3% and 88.8% | 2.07% and 2.38% | 5.45% and 2.09% | 36.2% and 35.9% | 1.78% and -0.98% | 15.7% and 16.9% | 45% and 47.9% | 68.3% and 74.8% | 45.9% and 49.3% | 88.8% and 90.8% | 3.3% and 3.29% |
| CCCNc1cccc(-n2ncc3c(N/N=C/c4ccncc4)ncnc32)c1 | 1.31% | 5.18% | -0.11% | 0.92% | -4.25% | -2.6% | 1.74% | 2.6% | 1.2% | 8.74% | 1.19% | 1.59% | 3.62% | 0.98% | 1.45% | 1.35% | 5.99% | 2.17% | 2.92% | 1.35% |
| CCN1CCC(C(=O)Nc2n[nH]c3nnc(-c4cccc(F)c4F)cc23)CC1 | -1.78% | 1.74% | 0.8% | -0.36% | -1.22% | -2.44% | 0.41% | 0.26% | -0.22% | -1.27% | -0.53% | 0.16% | 0.64% | -0.7% | 0.27% | -0.34% | -0.14% | 0.24% | 0.58% | -1.51% |
| OCCCNc1nccc(-c2c(-c3ccc(F)cc3)nn3cc(C(F)(F)F)ccc23)n1 | 0.26% | -1.54% | 0.31% | 1.86% | 4.64% | 4.76% | 2.6% | 5.75% | 3.2% | 2.94% | 2.27% | 5.3% | 1.41% | 0.43% | 2.81% | 3.23% | 5.54% | 3.94% | 0.31% | 2.28% |
| CCOc1ccc2c(-c3ccnc(Nc4cc(OC)cc(C(F)(F)F)c4)n3)cnn2n1 | -0.76% | -0.62% | 0.09% | 0.13% | 1.4% | 2.37% | 1.07% | -0.61% | 0.27% | 0.73% | 1.07% | 0.6% | 3.91% | 0.42% | 5.31% | 5.55% | 2.13% | 1.53% | -0.66% | 1.75% |
| COC(=O)Nc1nc2ccc(Oc3ccc(NC(=O)Nc4cc(C(F)(F)F)ccc4F)cc3)cc2s1 | -0.38% | -1.54% | 0.73% | 1.68% | 0.52% | 0.93% | 1.67% | 2.86% | 6.33% | 23.2% | 0.63% | 1.2% | 0.64% | -0.14% | 9.89% | 1.64% | 2.17% | 2.29% | 1.44% | -2.55% |
| CC1(C)CC(n2cnc(-c3ccc(F)cc3)c2-c2ccnc(N)n2)CC(C)(C)N1 | 0.39% | -0.52% | 0.89% | 1.72% | -2.87% | -2.36% | 2.08% | 3.62% | 1.01% | 0.28% | 0.82% | 0.29% | 4.01% | 0.96% | 2.63% | 1.89% | 3.35% | 1.68% | -2.97% | -2.6% |
| Nc1ncnc2occ(-c3ccc(NC(=O)Nc4cc(C(F)(F)F)ccc4F)cc3)c12 | 0.43% | -0.27% and 0.62% | 0.53% and -0.08% | 0.77% and -0.99% | 5.58% and -0.86% | 23.9% and 10.9% | 3.23% and -1.15% | 19.7% and 6.99% | 28.2% and 17.1% | 77.4% and 70.2% | 2.41% and -0.72% | 0.57% and -0.25% | 1.31% and -1.17% | 0.16% and -0.04% | 0.52% and -0.37% | 1.05% and -0.26% | 1.13% and 0.29% | 1.5% and 0.01% | 1.23% and -2.29% | -0.11% and -2.32% |
